D1 ag = human D1 receptor agonism | P21728 | HEK293 T-REx D1 cells, calcium flux, agonist mode | activation, % at 2 µM | actives 1% (n = 360,000) | AID 504660; in the data active = activation above about 30%
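Inducible HEK293 T-REx D1 cells, force-coupled to calcium signalling, were plated at 4000 cells/well with tetracycline and held overnight at 30 C. After no-wash calcium dye loading, compound-evoked calcium rise over 180 s flagged agonists.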
DRD3 antagonist = blocks the human D3 dopamine receptor. P35462. D3R cells, DiscoveRx beta-arrestin luminescence, antagonist mode; stronger effect = lower value. max response, negative = inhibition, %. actives 2.5% (n = 360,000). AID 652054; in the data active = max response below about -50%; inconclusive = no clear call, values can overlap the other calls
Target sequence (P35462 whole entry, looked up): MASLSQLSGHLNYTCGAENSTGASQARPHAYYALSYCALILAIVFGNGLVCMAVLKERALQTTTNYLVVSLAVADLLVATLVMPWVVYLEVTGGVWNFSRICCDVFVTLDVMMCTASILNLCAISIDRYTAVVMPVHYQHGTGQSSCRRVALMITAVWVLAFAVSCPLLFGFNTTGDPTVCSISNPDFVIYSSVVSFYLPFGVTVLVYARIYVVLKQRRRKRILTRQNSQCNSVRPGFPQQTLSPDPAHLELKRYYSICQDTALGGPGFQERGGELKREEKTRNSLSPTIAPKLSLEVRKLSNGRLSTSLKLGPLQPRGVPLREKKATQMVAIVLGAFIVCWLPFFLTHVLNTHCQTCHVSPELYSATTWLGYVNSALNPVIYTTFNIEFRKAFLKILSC
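Cells plated overnight at 1500 cells/well, then exposed to library compounds with dopamine controls for 90 minutes at 37 degrees C. DiscoveRx reagent added for 30–60 minutes at room temperature; luminescence read, quantitative HTS format.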
D1 potentiator = potentiators of human D1 dopamine receptor; P21728; HEK293 TREx D1 cells, calcium flux, dopamine EC20 potentiation; potentiation, % at 10 µM; actives 0.036% (n = 360,000); in the data active = potentiation above about 30%
DRD3 agonist = D3 dopamine receptor (human) agonism; P35462; D3R DiscoveRx beta-arrestin cells, luminescence, 90 min; max activation, %; actives 0.58% (n = 410,000); AID 652048; in the data active = max activation above about 30%
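Cells at 1500/well, incubated overnight, then treated with pinned compounds (dopamine as control) for 90 min at 37 degrees C. DiscoveRx reagent added for 30 - 60 minutes at room temperature; luminescence read.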
D1 antagonist = blocks dopamine activation of the human D1 receptor; P21728; HEK293 TREx D1 cells, calcium flux, dopamine EC80; stronger effect = lower value; activity change, negative = inhibition, % at 10 µM; actives 3.2% (n = 360,000); AID 504652; in the data active = activity change below about -30%
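Inducible Hek293 Trex D1 cells (tetracycline, overnight, 30 C). Calcium dye 30–90 min RT. Antagonist mode: EC80 dopamine added after 180 s compound read.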
Of the large screens only hits and unclear results are named; the others gave an inactive call. A selection: hits, their analogues and other compounds. The true share with any hit is near 6.1%.

O=C1C(c2ccc(C(F)(F)F)cc2)=C(Nc2ccc(Cl)cc2)c2ccccc21	none (no result: DRD3 antagonist)
O=C(CSc1nnc(-c2ccco2)n1CC1CCCO1)c1ccc(F)cc1 (stereo unspecified)	DRD3 antagonist -67
Cc1nc(N2CCCC2)c2nnn(Cc3ccccc3Cl)c2n1	none
COc1ccc(N2CCN(Cc3cccn3-c3nnc(N4CCN(C5CCCCC5)CC4)s3)CC2)cc1	none (no result: DRD3 antagonist)
Cc1cccc(C(=O)N2CCN(c3ccc([N+](=O)[O-])c(NCc4ccco4)c3)CC2)c1	D1 antagonist -67
CC(C)c1c(C(=O)N/N=C/c2ccoc2)nnn1-c1nonc1N	none
CCOC(=O)N1CCN(S(=O)(=O)c2ccc(OC)c(Cl)c2)CC1	D1 antagonist -31.1
CN(C)CCCNS(=O)(=O)c1ccc(N2CCC(c3ccc(Cl)cc3)=N2)cc1	D1 ag 42.3 (no result: DRD3 antagonist, DRD3 agonist)
COc1ccc(CCN2CC(C(=O)Nc3cccc(C(C)=O)c3)CC2=O)cc1OC (stereo unspecified)	DRD3 antagonist -60.6
CCc1nc(N2CCN(S(=O)(=O)c3ccc(Br)cc3)CC2)c2c(C)c(C)sc2n1	none (no result: D1 ag, D1 potentiator, D1 antagonist)
CCCCCCCCN1C(=O)[C@H](CC(=O)NCCCOCCCC)C[C@@]2(C(=O)OC)CCCCC=C12	DRD3 agonist 86.5 (no result: D1 ag, D1 potentiator, D1 antagonist)
COc1ccc(CC(C)N2CCN(c3cccc(C(F)(F)F)c3)CC2)cc1OC (stereo unspecified)	DRD3 antagonist -87.8
O=C(CS(=O)c1ccc(C(F)(F)F)cc1[N+](=O)[O-])Oc1ccc(Cl)cc1 (stereo unspecified)	DRD3 antagonist -96.5
Cc1c(N2C(=O)CS/C2=N\N=C\c2ccccc2O)c(=O)n(-c2ccccc2)n1C	DRD3 agonist 39
Cc1oc(-c2ccc(C(=O)Nc3ccc(F)cc3F)cc2)nc1COc1ccccc1	none (no result: DRD3 antagonist)
COc1ccc(-c2nnc(SCC(=O)Nc3ccc(Cl)cc3)s2)cc1	none (no result: DRD3 antagonist)
COc1ccc(C(NC(=O)C2CCCCC2)c2c(O)ccc3ccccc23)cc1 (stereo unspecified)	D1 antagonist -45.8
CC(NC(=O)CSc1nc(-c2cccc(Cl)c2)nc2cc(=O)[nH]n12)c1nc2ccccc2n1C (stereo unspecified)	none (no result: DRD3 antagonist)
COC(=O)c1[nH]c2ccc(F)cc2c1NS(=O)(=O)c1ccc(F)c(C)c1	none
CCc1ccc(NC(=O)CSc2n[nH]c(C)c2[N+](=O)[O-])cc1	DRD3 antagonist inconclusive, D1 antagonist -48
O=C(Nc1ccc(Cl)cn1)c1cccc(S(=O)(=O)N2CCCCC2)c1	D1 ag 31 (no result: D1 potentiator)
CCCCc1ccc(-n2nc3ccc(NC(=O)c4cc5ccccc5o4)cc3n2)cc1	none (no result: DRD3 antagonist)
COc1ccc(CNC(=O)C2CCN(c3nc4ccccc4[nH]3)CC2)c(OC)c1	none (no result: DRD3 antagonist)
Oc1ccccc1/C=N/Nc1ccnc(SCc2ccccc2)n1	DRD3 antagonist -69.4
CCN(C(=O)CCc1nc(-c2ccc(C)cc2)no1)c1cccc(C(F)(F)F)c1	none (no result: DRD3 antagonist)
Cc1ccc(CNC(=O)Cn2c(=O)n(-c3ccc(C)c(F)c3)c(=O)c3sc4ccccc4c32)cc1	none (no result: DRD3 antagonist)
Cc1ccc(C)c(S(=O)(=O)NCc2ccc(C(=O)N3CCOCC3)cc2)c1	none
O=C(CN1CCN(Cc2ccc3c(c2)OCO3)CC1)N1CCc2[nH]c3ccccc3c2C1	none (no result: DRD3 antagonist, DRD3 agonist)
Cc1ccc(Cl)cc1NC(=O)N1CCC(CN2CCCCCC2)CC1	none (no result: DRD3 antagonist)
O=[N+]([O-])c1ccc(Nc2ccccc2)nc1	none
O=C(CNC(=O)c1nc[nH]c1C(=O)N1CCc2ccccc2C1)OCc1ccccc1	DRD3 agonist 40
Cc1ccc(-c2nn(CC(=O)O)c(=O)c3ccccc23)cc1	DRD3 antagonist inconclusive
COc1ccc(C)cc1NC(=O)Nc1cccc(-c2noc(C)n2)c1	none (no result: DRD3 antagonist)
COc1ccc(N2CCN(C(=O)c3ccccc3)CC2)c([N+](=O)[O-])c1	none
CC(C)CN(CC(C)C)C(=O)C1CCCN(S(=O)(=O)c2ccc3c(c2)oc(=O)n3C)C1 (stereo unspecified)	D1 antagonist -31 (no result: DRD3 antagonist)
CC(C)OC(=O)c1c2c(n3ccccc13)C(=O)c1ccccc1C2=O	D1 ag 254
Cc1c(Cl)cccc1NC(=O)CSc1sc2c(O)cc(=O)[nH]c2c1C#N	none
Nc1[nH]n2c(=O)cc(-c3ccccc3)nc2c1N=Nc1ccccc1	D1 antagonist -38
O=C(Nc1ccc(Cl)cn1)c1cccc(S(=O)(=O)N2CCCCCC2)c1	none (no result: D1 ag, D1 potentiator, D1 antagonist)
OC(CSc1ccccc1)CN1CCN(c2ccccc2)CC1 (stereo unspecified)	DRD3 antagonist inconclusive (no result: D1 ag, D1 potentiator, D1 antagonist)
CCN(c1ccccc1C)S(=O)(=O)c1nnc(NC(=O)c2ccccc2C)s1	none (no result: DRD3 antagonist)
Cc1nn(C)c2c1c(-c1ccccc1)cc(=O)n2C(C)C(=O)NCCc1ccc(Cl)cc1 (stereo unspecified)	none (no result: DRD3 antagonist)
CCOC(=O)c1cccc(C2=CC(=O)C[C@H](c3ccc(OC)c(OC)c3)C2)c1	DRD3 agonist 51.8
COc1ccc(NS(=O)(=O)c2csc(C(=O)Nc3ccccc3)c2)cc1	D1 antagonist -42
CCn1c(=O)c([N+](=O)[O-])c(NCCc2ccccc2)c2ccccc21	D1 antagonist -52
CCN1CCN(C(=O)C(C)N(c2ccc(C)cc2)S(C)(=O)=O)CC1 (stereo unspecified)	DRD3 antagonist inconclusive
COc1ccc(S(=O)(=O)c2cnc3cc(OC)c(OC)cc3c2N2CCCC(C)C2)cc1 (stereo unspecified)	none (no result: DRD3 antagonist)
CC(CC(c1ccccc1)c1ccccc1)NC(C)(C)C (stereo unspecified)	none (no result: D1 ag, DRD3 antagonist, D1 potentiator, D1 antagonist)
CCN(C(=O)c1cn(CC(C)C)c(=O)c2cc(OC)c(OC)cc12)c1cc(OC)ccc1OC	none (no result: DRD3 antagonist)
Cc1nc(-[n+]2nc(-c3ccncc3)nn2-c2ccccc2)sc1C	DRD3 antagonist -102 (no result: D1 ag, D1 potentiator, D1 antagonist)
COc1cccc(CNC(=O)c2cc3c(=O)n(Cc4cccnc4)ccc3nc2C)c1	none (no result: DRD3 antagonist)
O=C(Nc1ccc2nc(-c3ccc4nc[nH]c4c3)[nH]c2c1)c1cccs1	DRD3 antagonist -69.2
O=C(NNC1=Nc2ccccc2SC1)c1ccc(Cl)cc1	DRD3 antagonist -72.8
O=S(=O)(Nc1ccc(Cl)cc1)c1ccc(NS(=O)(=O)c2ccc3c(c2)OCCO3)cc1	D1 ag 61 (no result: DRD3 antagonist)
O=C(CSc1nnc(CNC(=O)c2c(F)cccc2Cl)o1)Nc1cccc(F)c1	D1 antagonist -33 (no result: DRD3 antagonist)
CCS(=O)(=O)c1ncc(Cl)c(C(=O)Nc2ccccc2)n1	D1 antagonist -30.3 (no result: DRD3 antagonist)
O=C(Nc1ccccc1)OCC1CCCN2CCCCC12 (stereo unspecified)	DRD3 antagonist -53
CC(=O)Nc1ccc(S(=O)(=O)N2CCSC2c2ccco2)cc1 (stereo unspecified)	none

Bioassay records (PubChem)
